Compounds without any hit were thinned out: in the full panel of roughly 83,000, 20% have a hit.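 Cell lines were cultured in 96-well plates, exposed to a single compound concentration, and assessed for percent growth 48 hours later.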 A number with no mark means an inactive call. Activity calls are given as the source filed them.
test system: U251 CNS; assay: NCI-60 one-dose screen, 48 h (100 = growth as untreated, 0 = no growth, -100 = all killed); conditions: 10 µM unless noted
Procedure: Growth inhibition of the U251 human tumor cell line is measured as a screen for anti-cancer activity. Cells are grown in 96 well plates and exposed to the test compound for 48 hours. Compounds are tested at a single concentration, which is 10^-5 M for most compounds. The reported endpoint is percent growth (GI% or GIPRCNT), where numbers from 0 - 100% represent growth inhibition, and numbers from -100% - 0 represent cell death. For example, a value of 40 represents 60% growth inhibition. A value of 0 means no net growth occurred over the course of the experiment. A value of -40 indicates 40% of cells at the beginning of the experiment died by the end of the experiment. A value of -100 means all cells are dead at the end of the experiment.
NCI-60 Human Tumor Cell Lines Screen was performed using the standard one-dose NCI protocol, which is described in more detail at https://dtp.cancer.gov/discovery_development/nci-60/default.htm.
Compounds with GIPRCNT values below 10 were considered active. Activity score was based on GIPRCNT using the following formula: […]
Score is 0 for GIPRCNT values of 100 or above, 50 for GIPRCNT values of 0, and 100 for GIPRCNT values of -100.

SMILES | growth
COc1ccc(/C(=C\c2ccc3c(c2)OCO3)C(=O)Nc2nc3ccccc3s2)cc1OC | 97.9%
Cc1ccccc1-c1nc(C(Cl)Cl)nc2cc(-c3ccccc3)nn12 | 47.2%
N=C(N)c1ccc(-c2ccc(-c3cc(F)cc(F)c3)o2)nc1 | 85.9%
CCCCCC1CCCCN1C(=O)OCC (stereo not given) | 96.7%
COc1cc(-c2cc3ncccc3c3nc(OCCN(C)C)c4cccnc4c23)cc(OC)c1OC | 11.8%
C/C(=C(/c1ccccc1)c1ccc(N2C(=O)c3cccc4c(NCc5ccccc5)ccc(c34)C2=O)cc1)c1ccccc1 | 99.5%
Cc1ccc2[nH]cc(-c3nc(-c4cn(C)c5ncccc45)cs3)c2c1 | 94.8%
CC(=O)Cc1nsc(NC(=O)c2ccoc2COc2ccccc2)n1 | 96.5%
Cc1nn2c(-c3nc4cc(Cl)c(Cl)cc4[nH]3)c(-c3ccc(F)cc3)nc2s1 | 10.6%
C=C1CC[C@@H](C(=O)OC)Cc2nc(C)ccc21 | 103%
Oc1ccc(CCC2CCCC(CCc3ccc(OCCF)cc3)N2)cc1 (stereo not given) | 85.8%
COc1ccc(/C=C/C(=O)NCC(C)O)cc1 (stereo not given) | 95.8%
CC1(C)CC[C@]2(CO)CC[C@]3(C)C(=CC[C@@H]4[C@@]5(C)CC[C@H](NCO)C(C)(C)[C@@H]5CC[C@]43C)[C@@H]2C1 | -79.4% (active)
COc1cc(-c2cc(-c3nc4cc(Cl)c(Cl)cc4[nH]3)[nH]n2)cc(OC)c1OC | 75.7%
Cc1nnc2nc(N)[nH]n2c1=O | 99%
C[C@]12CC[C@@H]3c4ccc(O)cc4CC[C@H]3[C@@H]1C[C@H](O)[C@@H]2O | 100%
CCN1CCN(C(=O)[C@@]2(C)CC[C@]3(C)CC[C@]4(C)C(=CC(=O)[C@@H]5[C@@]6(C)CC[C@H](OCCC#N)C(C)(C)[C@@H]6CC[C@]54C)[C@@H]3C2)CC1 | 64.2%
C=C(C)[C@@H]1CC[C@]2(C(=O)O)CC[C@]3(C)[C@H](CC[C@@H]4[C@@]5(C)C/C(=C/c6cccc(I)c6)C(=O)C(C)(C)[C@@H]5CC[C@]43C)[C@@H]12 | 18.4%
N#CC1=C(N)Oc2c(sc3c(F)cccc23)C1c1ccc(Cl)cc1 (stereo not given) | 25.7%
Cc1cccc2c1NC(=O)[C@@]21[C@H](C(=O)c2ccccc2)[C@]2(C(=O)Nc3ccccc32)[C@H]2CCCN21 | 1.7% [100 µM] (active)

SMILES | growth
CCN(CC)CCCCCCNc1ccnc2cc(Cl)ccc12 | 85.3%
COC(=O)[C@]12CC[C@@H](C)[C@H](C)[C@@H]1C1=CC[C@@H]3[C@@]4(C)C[C@@H](O)[C@H](O)[C@@](C)(CO)C4=CC[C@@]3(C)[C@]1(C)CC2 | -85.4% (active)
Fc1ccc2c(c1)c(-c1nc(-c3c[nH]c4ncccc34)cs1)cn2CCCN1CCCCC1 | 24.9%
Cn1cccc1/C=C1/SC(=S)N(CCc2ccc(O)cc2)C1=O | 41.8%
COc1cccc(-c2nn(-c3ccccc3)cc2-c2ccnc(NCCCNS(=O)(=O)c3ccc(Br)cc3)c2)c1 | 40.2%
Nc1c(C(=O)Nc2c(Cl)cccc2Cl)sc2nc3c(cc12)C(=O)CCC3 | 26.4%
CCN1CCN(C(=O)[C@@]2(C)CC[C@]3(C)CC[C@]4(C)C(=CC(=O)[C@@H]5[C@@]6(C)CC[C@H](OC7C[C@@H](O)[C@@H](O)C(C)O7)C(C)(C)[C@@H]6CC[C@]54C)[C@@H]3C2)CC1 (stereo not given in full) | 10.3%
Cn1cc(-c2nc(-c3cn(C)c4ncccc34)cs2)c2cc(F)ccc21 | 31.8%
CC(C)(C)c1ccc(OP(=S)(N/N=C/c2ccccc2O)Oc2ccc(C(C)(C)C)cc2)cc1 | 50.4%
CCCCCCCN(CCCCCCC)C(=N)c1ccnc2ccccc12 | -87.5% (active)
Cc1ccc(N(CC(=O)Nc2ccc(S(=O)(=O)N3CCC(N4CCCC4)CC3)cc2)S(=O)(=O)c2ccc(Cl)cc2)cc1 | -2.58% (active)
Cc1cc2nc3c4cc(O)ccc4n(CCN(C)C)c3nc2cc1C | 3.44% (active)
O=c1[nH]c2c3ccncc3cc(-c3cccc(Cl)c3)c2c2cnccc12 | 13.4%
CCC(c1ccc(OC)cc1)C(CC)c1ccc(O)c(CN2CCCCC2)c1 (stereo not given) | 72.8%
CCc1nnc(NC(=O)c2ccoc2COc2ccccc2)s1 | 49.7%
C=C(C)[C@@H]1CC[C@]2(C=NCCCNCCCCNCCCN)CC[C@]3(C)[C@H](CC[C@@H]4[C@@]5(C)CCCNC(C)(C)[C@@H]5CC[C@]43C)[C@@H]12 | 91.6%
COc1cc2[nH]c(C(=O)c3cc(OC)c(OC)c(OC)c3)c(N)c2cc1C#CCO | 22.8%
COC(=O)[C@]12CC[C@@H](C)[C@H](C)[C@@H]1C1=CC[C@@H]3[C@@]4(C)CC(=O)[C@H](OC(=O)c5ccco5)[C@@]5(C)COC(=C45)C[C@@]3(C)[C@]1(C)CC2 | 24.9%
C=C(C)[C@@H]1CC[C@]2(C)[C@H](CC[C@@H]3[C@H]4[C@H]5OC[C@@]4(CCC5(C)C)CC[C@]32C)[C@@]1(C)CCCN | -19.2% (active)
COc1cnc2c(c1)C(=O)c1c-2n(CCCNC(C)C)c(=O)c2cc([N+](=O)[O-])ccc12 | -80.6% (active)

Source: PubChem BioAssay (NCI)
